The values that follow come from PubChem BioAssay AID2061304 (National Center for Advancing Translational Sciences (NCATS), 2025).

Records with an inconclusive call do not appear. Activity calls are given as the source filed them. Calls follow the shape of the dose curve; as a rule, active = well fitted inhibition curve with a large enough effect; inconclusive = small, poorly fitted or top-dose-only effect; inactive = flat fitted curve, though single readings scatter. Square brackets hold non-standard residues; d marks the D form. Peptide text beside a SMILES is read from it. Dolaproine = CO[C@@H]([C@@H]1CCCN1)[C@@H](C)C(=O)O; Dil = CC[C@H](C)[C@H](NC)[C@@H](CC(=O)O)OC; NMeV = CN[C@H](C(=O)O)C(C)C

The test can be described thus: Identification of antibody-drug conjugate (ADC) payloads which are substrates of ATP-binding cassette drug efflux transporters: ABCB1-HeLa-KB-8-5-11 cell line. Conditions: KB-8-5-11 (P-gp overexpressing HeLa) viability, CellTiter-Glo, 48 h; series mostly up to 31.4 µM; activity change, negative = less viable: at the top concentration. From the text:
Antibody-drug conjugates (ADCs) feature an antibody recognizing a specific protein joined to a potent toxic payload. Numerous antibody-drug conjugates have received FDA approval; however, clinical resistance arises. Resistance mechanisms include decreased expression or mutation of the antibody target, impaired payload release, or increased expression of ATP-binding cassette (ABC) efflux transporters associated with multidrug resistance. We therefore sought to characterize the interaction of ABC multidrug transporters with ADC payloads. We performed a high-throughput screen with 27 common ADC payloads using cells lines expressing ABC transporters P-glycoprotein (P-gp, encoded by ABCB1) or ABCG2 (encoded by ABCG2). Confirmatory assays were also performed using cells transfected to express P-gp, ABCG2, or MRP1 (encoded by ABCC1). Several commonly used ADC payloads were substrates of P-gp, including calicheamicin gamma1, monomethyl auristatin E, DM1, and DM4. All the pyrrolobenzodiazepines tested - SJG136, SGD-1882, SG2057, and SG3199 - were substrates of P-gp, ABCG2, and MRP1. […] These findings highlight the risk of transporter-mediated resistance with certain ADC payloads and underscore the importance of selecting payloads that evade ABC transporter recognition in future ADC development.
HEK-293 cells were transfected with empty vector (pcDNA) or vector containing the human ABCB1 (MDR-19), ABCG2 (R-5), or ABCC1 gene (MRP1) and were maintained in EMEM with 2 mg/mL G418 added to maintain transporter expression. The HeLa derivative KB-3-1 and the P-gp overexpressing KB-8-5-11 subline were maintained in DMEM; KB-8-5-11 additionally received 100 ng/mL colchicine. H460 parental cells were obtained from the Division of Cancer Treatment and Diagnosis Tumor Repository, National Cancer Institute at Frederick, MD and were cultured in RPMI. The ABCG2 expressing subline H460 MX20 was generated by selecting H460 cells in 20 nM mitoxantrone. Media in all cases was supplemented with 10% FBS and 1% penicillin-streptomycin. We explored 27 common ADC payloads, in two orthogonal, paired cell line sets-a drug selected and transfected set for each transporter--to identify substrates of the ABC transporters P-gp and ABCG2. Compounds were sourced from Levena Biopharma (San Diego, CA), Selleck Chem (Houston, TX), ChemieTek (Indianapolis, IN), or Microsource Discovery Systems (Gaylordsville, CT). Screening was performed as previously described. Briefly, cells were plated at a density of 500 cells/well in 1536 well plates with compounds added using a 1536-head pin tool (Kalypsys, San Diego CA). Cells were incubated with cytotoxic drugs and processed with CellTiter Glo reagent (Promega, Madison, WI) to determine viability after 48 hours. P-gp substrates were identified by comparing compound activity between paired sets of low-expressing (sensitive) and over-expressing (resistant) cell lines.
With `CC(C)(C)OC(=O)Nc1ccc2[nH]c(C(=O)N3C[C@@H](CCl)c4c3cc(O)c3ccccc43)cc2c1`, the Potency was 9.4 nM (active).

On to `CCN[C@H]1CO[C@@H](O[C@H]2[C@H](O[C@H]3C#C/C=C\C#C[C@]4(O)CC(=O)C(NC(=O)OC)=C3/C4=C\CSSSC)O[C@H](C)[C@@H](NO[C@H]3C[C@H](O)[C@H](SC(=O)c4c(C)c(I)c(O[C@@H]5O[C@@H](C)[C@H](O)[C@@H](OC)[C@H]5O)c(OC)c4OC)[C@@H](C)O3)[C@@H]2O)C[C@@H]1OC`, for which the Potency is 420 nM (active).

On to `COC(=O)c1cc2c3c(cc(O)c2[nH]1)N(C(=O)c1cc2cc(OC)c(OC)c(OC)c2[nH]1)CC3CCl` (stereo not drawn), for which the Potency is 0.6 nM (active).

In the case of `CN(C)CCOc1ccc2[nH]c(C(=O)N3C[C@@H](CCl)c4c3cc(O)c3ccccc43)cc2c1`, the Potency is 0.7 nM (active).

For the molecule `CCc1c2c(nc3ccc(O)cc13)-c1cc3c(c(=O)n1C2)COC(=O)[C@]3(O)CC`, the Potency is 1330 nM (active).

Consider `CC[C@H](C)[C@@H]([C@H](N)CC(=O)N1CCC[C@H]1[C@H](OC)[C@@H](C)C(=O)N[C@@H](Cc1ccccc1)c1nccs1)N(C)C(=O)[C@@H](NC(=O)[C@@H](NC)C(C)C)C(C)C`, for which the Potency is 1.9 nM (active).

For the molecule `COc1cccc2c1C(=O)c1c(O)c3c(c(O)c1C2=O)C[C@@](O)(C(=O)CO)C[C@@H]3O[C@H]1C[C@H]2[C@H](O[C@@H]3[C@@H](OC)OCCN32)[C@H](C)O1`, the Potency was 0.2 nM (active).

For `CC[C@H](C)[C@@H]([C@H](N)CC(=O)N1CCC[C@H]1[C@H](OC)[C@@H](C)C(=O)N[C@@H](Cc1ccccc1)c1nccs1)N(C)C(=O)[C@@H](NC(=O)[C@H](C(C)C)N(C)C)C(C)C`, the Potency is 6.7 nM (active).

As to `COc1cc2cc(c1Cl)N(C)C(=O)C[C@H](O)[C@]1(C)O[C@H]1[C@H](C)C1C[C@@](O)(NC(=O)O1)[C@H](OC)/C=C/C=C(\C)C2`, the Potency was 13300 nM (active).

Regarding `COc1cccc2c1C(=O)c1c(O)c3c(c(O)c1C2=O)C[C@@](O)(C(=O)CO)C[C@@H]3O[C@H]1C[C@H](N)[C@H](O)[C@H](C)O1`, the Potency was 16700 nM (active).

Regarding `COc1ccc(C2=CN3C(=O)c4cc(OC)c(OCCCOc5cc6c(cc5OC)C(=O)N5C=C(c7ccc(N)cc7)C[C@@H]5C=N6)cc4N=C[C@H]3C2)cc1`, the “activity change, negative = less viable” value is 0.446% (inactive).

In the case of `CC[C@]1(O)CC2CN(CCc3c([nH]c4ccccc34)[C@@](C(=O)OC)(c3cc4c(cc3OC)N(C)[C@H]3[C@@](O)(C(=O)OC)[C@H](OC(C)=O)[C@]5(CC)C=CCN6CC[C@]43[C@@H]65)C2)C1` (stereo partly drawn), the Potency was 298 nM (active).

Take `CC[C@H](C)[C@@H]([C@@H](CC(=O)N1CCC[C@H]1[C@H](OC)[C@@H](C)C(=O)N[C@@H](Cc1ccccc1)C(=O)O)OC)N(C)C(=O)[C@@H](NC(=O)[C@@H](NC)C(C)C)C(C)C` (H-[NMeV]V[Dil][Dolaproine]F-OH): the Potency is 265 nM (active).
